PubChem BioAssay (Tox21)
Values without a mark were called inactive. The source made the active and inactive calls. Calls follow the shape of the full dose curve.

target: Acetylcholinesterase (Homo sapiens) (UniProt P22303); test: Acetylcholinesterase (AChE) small molecule antagonists: enzyme-based qHTS assay with human liver microsomes (AID 1347399); settings: Potency: qHTS inhibition; outcome: qHTS inhibition; series mostly up to 115 µM; activity change, negative = inhibition: at the top concentration; also: nearly all actives have a fitted effect of over 60% in size
Sequence (P22303 whole entry, looked up): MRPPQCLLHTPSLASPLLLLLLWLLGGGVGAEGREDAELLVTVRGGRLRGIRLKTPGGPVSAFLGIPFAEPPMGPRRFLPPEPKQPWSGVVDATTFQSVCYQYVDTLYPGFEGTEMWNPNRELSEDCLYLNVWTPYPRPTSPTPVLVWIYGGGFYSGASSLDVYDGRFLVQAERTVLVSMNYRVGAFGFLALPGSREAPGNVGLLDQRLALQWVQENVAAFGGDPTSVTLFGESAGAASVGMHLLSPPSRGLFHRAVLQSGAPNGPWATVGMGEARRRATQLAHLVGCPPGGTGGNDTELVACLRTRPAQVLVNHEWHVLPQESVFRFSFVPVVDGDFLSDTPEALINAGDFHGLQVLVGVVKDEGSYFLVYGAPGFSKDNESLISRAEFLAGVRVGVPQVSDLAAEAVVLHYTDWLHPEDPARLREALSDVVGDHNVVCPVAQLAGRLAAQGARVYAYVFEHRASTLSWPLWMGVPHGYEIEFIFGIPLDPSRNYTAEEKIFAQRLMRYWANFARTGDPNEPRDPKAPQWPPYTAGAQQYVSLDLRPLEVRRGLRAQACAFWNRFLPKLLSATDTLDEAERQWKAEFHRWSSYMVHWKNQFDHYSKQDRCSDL
Text: National Center for Advancing Translational Sciences [NCATS]
Division of Preclinical Innovation [DPI]
U.S. Environmental Protection Agency [EPA]
National Institutes of Environmental Health Sciences [NIEHS]
National Toxicology Program [NTP]
U.S. Food and Drug Administration [FDA]
Acetylcholinesterase (AChE) is the primary cholinesterase in the body that hydrolyzes a key neurotransmitter, acetylcholine. Inhibition of AChE activity can lead to neurotoxicity. The known inhibitors include organophosphorous pesticides (OP), chemical warfare agents, drugs, and various phytochemicals. Some compounds like OP compounds may need metabolic activation to be active AChE inhibitors. The cytochrome P450 (CYP) superfamily in the human microsomes is responsible for the metabolism of various endogenous and exogenous compounds.
An enzyme-based assay with the recombinant human AChE, human liver microsomes and Amplite Colormetric acetylcholinesterase assay kit (AAT Bioquest, Sunnyvale, CA) was used to evaluate compounds in the Tox21 10K library that need metabolic activation for AChE inhibition. The assay uses 5, 5-dithiobis-(2-nitrobenzoic acid) (DTNB) to quantify the thiocholine produced from the hydrolysis of acetylthiocholine by AChE.
Tox21 Assay Protocol Summary:
For the enzyme-based AChE assay with microsomes addition, a mixture of human AChE (50 mU/mL) and human liver microsomes (0.25 mg/mL, final concentration) in 3 uL/well was dispensed into black, clear-bottom 1536-well plates using a Multidrop Combi dispenser (Thermo Scientific, MA). Then, 23 nL of compound or DMSO (vehicle control) was transferred into the assay plates by a Pintool Station (Wako Automation, CA). Following compound addition, 1 uL of NADPH (0.25 mg/mL, final concentration) was transferred to the assay plate by a Flying Reagent Dispenser (Beckman Coulter, CA). The plates were incubated for 30 min at 37 C and 5% CO2, followed by the addition of 4 uL of colorimetric detection cocktail solution (DTNB, acetylthiocholine) into each well using a Flying Reagent Dispenser (Beckman Coulter, CA) and then 10 min incubation at room temperature.
% is scaled to controls: 0 for no effect and ±100 for the full control effect; potency is read from the fitted curve at half-maximal effect.

Structure (SMILES) | activity change, negative = inhibition | Potency
CCNC(=O)NC(=O)/C(C#N)=N/OC | -1.16% | –
Clc1ccccc1 | -0.379% | –
CN1C[C@H](C(=O)N[C@]2(C)O[C@@]3(O)[C@@H]4CCCN4C(=O)[C@H](Cc4ccccc4)N3C2=O)C=C2c3cccc4[nH]cc(c34)C[C@H]21 | – | inactive
CCCCCCCCCCCCN=C(N)N | 1.01% [at 4.07 µM] | –
O=C([O-])c1ccccn1.O=C([O-])c1ccccn1.O=C([O-])c1ccccn1.[Cr+3] | -1.55% | –
CC(C)OC(=O)Cc1ccccc1 | -3.09% | –
Oc1cccc(Cl)c1 | 1.01% | –
CC(C)(C)c1ccc(CCOc2ncnc3ccccc23)cc1 | -0.611% | –
C=CCOC(=O)C(C)(C)OC(=O)c1cc(-n2c(=O)cc(C(F)(F)F)n(C)c2=O)ccc1Cl | -0.146% | –
COc1cc(C[C@@H](C)N)c(OC)cc1Br | -1.44% | –
Nc1cccc2ccccc12 | – | inactive
CCCCCl | 0.341% | –
O=C(CCl)CCl | – | inactive
O=C(N/N=C/c1ccc([N+](=O)[O-])o1)c1cc([N+](=O)[O-])cc([N+](=O)[O-])c1O | 21.8% [at 53 µM] | –
CCC(C)(C)O | -3.91% | –
CCC1CCC(=O)O1 (stereo not given) | 1.18% | –
CN[C@@H](C)[C@H](O)c1ccccc1 | 0.017% [at 53 µM] | –
C[C@]12CC[C@H]3[C@@H](CCC4=CC(=O)CC[C@@H]43)[C@@H]1CC[C@@H]2OC(=O)CCc1ccccc1 | -1.34% [at 53 µM] | –
CN(C1CCCCC1)C1CCCCC1 | -1.54% | –
CC(C)(C)NCC(O)c1cc(Cl)c(N)c(C(F)(F)F)c1 (stereo not given) | -0.36% [at 53 µM] | –

Structure (SMILES) | activity change, negative = inhibition | Potency
CCOC(=O)NC(O)C(Cl)(Cl)Cl (stereo not given) | -0.755% [at 53 µM] | –
C[C@]12C=CC3=C4CCC(=O)C=C4CC[C@H]3[C@@H]1CC[C@@H]2O | – | inactive
COc1ccc(C(=O)c2c(C)n(CCN3CCOCC3)c3ccccc23)cc1 | 0.726% [at 53 µM] | –
O=C1c2ccccc2C(=O)N1SC(Cl)(Cl)Cl | – | inactive
CC(C)(C)N(NC(=O)c1ccc(Cl)cc1)C(=O)c1ccccc1 | -0.286% | –
COC1CC(=C(c2cccs2)c2cccs2)C[N+](C)(C)C1 (stereo not given) | -0.461% [at 53 µM] | –
Cc1nc2ccccc2c(=O)n1-c1ccccc1Cl | -1.63% | –
N#CC(C#N)=Cc1ccc(O)c(O)c1 | 1.5% [at 53 µM] | –
C1CS1 | 0.298% | –
CCC(C)(C)c1ccc(O)c(C(C)(C)CC)c1 | – | inactive
C1CCNCC1 | -2.39% | –
NP(N)(=O)NC(=O)c1ccc(F)cc1 | 6.55% [at 53 µM] | –
C[N+](C)(C)CCOC(=O)C(O)(c1ccccc1)c1ccccc1 | 0.738% [at 53 µM] | –
C[C@H]1O[C@H](OC2[C@@H](O)[C@@H](O)C(O)[C@H](O)[C@H]2O)[C@@H](N)C[C@@H]1N=C(N)C(=O)O (stereo not given in full) | 0.313% | –
O=S(=O)(Cl)Cl | 14% | –
CCCSP(=S)(OCC)Oc1ccc(SC)cc1 (stereo not given) | -0.153% | –
CC(Cc1ccccc1)NCc1ccccc1Cl (stereo not given) | 0.439% [at 53 µM] | –
Nc1ccc2c(c1)Cc1ccccc1-2 | 1.77% | –
CCC(=O)O[C@@H]1C=C2CCC3C(CCC4(C)C3CC[C@@H]4OC(=O)CC)C2CC1 (stereo not given in full) | -1.47% [at 53 µM] | –
CNC(=O)Oc1cccc(N=CN(C)C)c1 | – | 63.3 µM (active)
